TIM10 inh: growth inhibitors of TIM10 yeast strain; S. cerevisiae TIM10 strain growth, BacTiter-Glo luminescence, 24 h; inhibition, % at 10 µM; 330,000 compounds, 1.4% hits; AID 463195;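 active = inhibition of 40% or more at the single tested concentration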;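 also: wild-type TIM10 isogenic control strain grown at permissive 25 °C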
Yeast superoxide: caloric restriction mimetics inhibiting age-related superoxide in yeast | S. cerevisiae aged cells, superoxide DHE fluorescence; stronger effect = lower value | superoxide response (% of plate mean), % at 10 µM | 330,000 compounds, 0.18% hits | AID 2690;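 active = superoxide response under a set limit, about three screen SD below normal, cut at about 65% in these data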;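 also: yeast aged for seven days with compound at 30 °C before DHE staining; 100% = average MFI of all compound-treated wells on the plate with controls excluded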
tim23-1 inh: inhibits growth of tim23-1 mutant yeast; S. cerevisiae tim23-1 growth, BacTiter-Glo luminescence, 24 h; 330,000 compounds, 1.3% hits; AID 463212; inhibition, % at 20 µM;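 active = growth inhibition of the mutant yeast at or above 50%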;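 also: temperature-sensitive mutant grown at 25 °C; plate controls were DMSO-treated mutant yeast for no effect and medium wells lacking yeast for full effect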
tim10-1 inh: growth inhibitors of tim10-1 mutant yeast; S. cerevisiae tim10-1 ts strain growth, BacTiter-Glo, 24 h; 330,000 compounds, 2.2% hits; inhibition, % at 20 µM; AID 463190;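 active = inhibition of at least 40%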;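 also: mutant grown at 25 °C; 0% = DMSO wells with yeast and 100% = wells holding no yeast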
NLRP3 yeast inh: blocks the NALP3 inflammasome reconstituted in yeast; Yeast reconstituted NLRP3/ASC/caspase-1, beta-gal luminescence, 24 h; inhibition, % at 10 µM; 330,000 compounds, 0.39% hits; AID 2825;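 active = inhibition of 50% or more; inactive = inhibition below 50%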;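 also: plate controls were induced DMSO wells for no effect and uninduced yeast grown without galactose for full effect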
tim10 confirm: confirmation of TIM10 yeast growth inhibitors. inhibition, % at 10 µM. 4,600 compounds, 63% hits. S. cerevisiae tim10 strain growth, BacTiter-Glo luminescence, 24 h. shares compounds with TIM10 inh;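 active = inhibition of yeast growth at or above a set limit in either of two replicates at 10 µM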;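 also: this counterscreen used the strain with wild-type TIM10; 0% = yeast with DMSO and 100% = medium wells lacking yeast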
* marks the source's active call; other numbers are inactive results; x = not tested or not shown. Sampled rows, rich in hits. Any-hit rate of the full collection: about 3.8%.

SMILES | TIM10 inh | Yeast superoxide | tim23-1 inh | tim10-1 inh | NLRP3 yeast inh | tim10 confirm
CC(=O)Nc1ccc(-c2nnn(CC(=O)c3ccccc3)n2)cc1Cl | 47* | 93 | 20 | -3 | -3 | 36*
CN(CC12CC3CC(CC(C3)C1)C2)C(=O)c1ccco1 | 17 | 83 | 42 | 15 | 26 | x
O=C(Nc1cccs1)NC1CCCC1 | 12 | 114 | 29 | 21 | 28 | x
COc1cc(/C=N/NC(=O)COc2ccccc2C)ccc1OC(=O)c1cccs1 | 43* | 109 | 28 | 30 | -2 | 41*
COc1ccc(N(CC(=O)Nc2cc(Cl)ccc2OC)S(=O)(=O)c2c(C)[nH]c(=O)[nH]c2=O)cc1 | 44* | 97 | 0 | -8 | -1 | -3
CC(C)COP(=O)(OCC(C)C)C(Nc1ccccc1)c1ccc(F)cc1 (stereo unspecified) | 25 | 89 | 46 | 15 | 4 | x
O=C(NCCC1CCCCN1S(=O)(=O)c1cccs1)C(=O)NCc1ccccc1 (stereo unspecified) | 5 | 100 | 20 | 25 | 15 | x
CCOc1ccc(C2/C(=C(\O)c3ccc4c(c3)OCCO4)C(=O)C(=O)N2CCCn2ccnc2)cc1OC (stereo unspecified) | -11 | 100 | -1 | -6 | 5 | x
CCc1[nH]nc(C(=O)N2CCCC(C(=O)c3cccc(C(F)(F)F)c3)C2)c1C (stereo unspecified) | 4 | 102 | 17 | 9 | 7 | x
O=C(CCCN1C(=O)/C(=C\c2cccc(Br)c2)SC1=S)Nc1cccnc1 | 45* | 102 | 37 | 36 | 20 | 29
O=C1NC2(C=Cc3c(ccc4ccccc34)O2)Oc2ccccc21 (stereo unspecified) | 41* | 87 | 34 | 25 | -4 | 28
CC(Sc1n[nH]c(N)n1)C(=O)C12CC3CC(CC(C3)C1)C2 (stereo unspecified) | 0 | 98 | 12 | 3 | -5 | x
CC(C)(C=O)C1=CC(=O)c2ccccc2C1=O | x | 114 | x | x | x | x
Cc1ccc(NC(=S)Nc2ccc3cn[nH]c3c2)cc1C | 18 | 106 | 7 | 26 | 27 | x
Cc1ccc(NC(=O)CN2CCN(S(=O)(=O)c3cccs3)CC2)cc1S(=O)(=O)N(C)C | 14 | 103 | 6 | 6 | -6 | x
O=C(NCC1CCCO1)c1cc2ccccc2oc1=O (stereo unspecified) | 95* | 143 | 6 | 6 | -15 | -6
CC(C)(C)C(=O)NC(=S)Nc1cc(C(F)(F)F)ccc1N1CCOCC1 | 48* | 91 | 38 | 39 | 5 | 25
COc1ccc(NC(=O)CC2C(=O)N(c3ccc(F)cc3)C(=S)N2NC(=O)c2ccccc2)cc1 (stereo unspecified) | 3 | 94 | 6 | 2 | 5 | x
N=c1oc2ccccc2cc1C(=O)Nc1cccc(F)c1 | 40* | 100 | 47 | -16 | 4 | 19
CCCCCc1ccc(-c2nnc(N)s2)cc1 | -21 | 90 | 14 | -10 | 34 | x
CCOc1ccc(/C=N/NC(=S)Nc2c(C)cccc2C)cc1 | 52* | 89 | 31 | 36 | 27 | 4
O=C(Nc1ccccc1)Nc1cccc(Cl)c1Cl | 45* | 103 | 40 | 20 | 25 | 18
COC(=O)c1cc2ccccc2c(-c2c(OC)c(C(=O)OC)cc3ccccc23)c1OC | 44* | 85 | 46 | 30 | 18 | 30*
Cc1ccc(CN(c2ccc(C(=O)N3CCCC3)cc2)S(C)(=O)=O)cc1 | 44* | 89 | 44 | 40 | 12 | 47*
Cc1ccccc1NS(=O)(=O)c1ccc(NC(=O)CSCc2ccc(Br)cc2)cc1 | 41* | 110 | 45 | 37 | 15 | 28
SMILES | TIM10 inh | Yeast superoxide | tim23-1 inh | tim10-1 inh | NLRP3 yeast inh | tim10 confirm
N/C(=N\S(=O)(=O)c1cc(C(F)(F)F)cc(C(F)(F)F)c1)c1ccncc1 | 5 | 85 | 5 | 8 | 10 | x
O=C1CC(c2ccco2)CC(O)=C1C=Nc1cc(Cl)ccc1O (stereo unspecified) | 16 | 89 | -6 | 24 | 18 | x
COc1cc(NC(=O)C(C)Oc2ccccc2)ccc1NC(=O)COc1ccccc1 (stereo unspecified) | 2 | 109 | 28 | 12 | 18 | x
CC(C)(C)n1cnc2cc(NC(=O)c3ccccc3)ccc21 | 58* | 101 | 49 | -1 | 6 | 64*
N/C(=N\OC(=O)COc1ccc(Cl)cc1)c1ccc(Cl)cc1 | 25 | 123 | 9 | 27 | 4 | x
CC1(C(=O)OCC(=O)Nc2ccc3ccccc3c2)CC1(Cl)Cl (stereo unspecified) | 48* | 114 | 43 | 21 | 9 | 32*
O=C1CN(S(=O)(=O)c2ccccc2)CCN1S(=O)(=O)c1ccccc1 | 10 | 104 | 6 | 5 | 1 | x
CC[C@@]1(C(=O)OC)N[C@H](CN(C)S(=O)(=O)c2ccc(OC(F)(F)F)cc2)[C@@H]2C(=O)N(C)C(=O)[C@@H]21 | 15 | 83 | -2 | -6 | -2 | x
O=C(Nc1ncccc1O)c1cccc(S(=O)(=O)N2CCc3ccccc32)c1 | 24 | 109 | 32 | 33 | 6 | x
Cc1ccc(-c2nnc(Nc3ccc(CC(N)=O)cc3)c3ccccc23)cc1S(=O)(=O)NCCO | -1 | 91 | -11 | 2 | 17 | x
CCCOc1ccc(CC(=O)NNC(=S)Nc2ccccc2)cc1Br | 46* | 108 | 42 | 31 | 20 | 27*
O=C(CSc1ccc2ccccc2n1)N/N=C/c1ccccc1O | 41* | 98 | 30 | 19 | 22 | 10
N#C/C(=C\c1ccc([N+](=O)[O-])o1)c1nc2ccccc2[nH]1 | 59* | 108 | -144 | 28 | -4 | 66*
CC(C)N1CCc2c(sc(NC(=O)c3nc4ccccc4s3)c2C(N)=O)C1 | 44* | 90 | 42 | -11 | 47 | 22
O=S(=O)(Nc1cccc2c1ccc1cccn12)c1cccs1 | 45* | 112 | 28 | 31 | 2 | 2
O=C(Cn1cnc2c(oc3ccccc32)c1=O)c1ccccc1 | 49* | 93 | 42 | 16 | 49 | 29
CCN1CCN(c2ccc(NC(=O)c3cc(OC)c(OC)c(OC)c3)cc2)CC1 | -5 | 97 | 5 | 1 | 21 | x
CC(C)CNC(=S)NC(=O)c1ccc(Cl)cc1Cl | 55* | 93 | 18 | 39 | -66 | 52*
CCOc1ccc(C2=NNC(c3cccs3)=Nc3ccc(OC)cc32)cc1OCC | 33 | 93 | 0 | 12 | 3 | x
CC(=O)/C(=C/c1ccc(N(C)C)cc1)C(=O)c1ccccc1 | 41* | 97 | 18 | 15 | -11 | -17

Screens: PubChem BioAssay, several laboratories
